Screens: PubChem BioAssay, National Center for Advancing Translational Sciences (NCATS)
AMA1 RON2 block: AMA1-RON2 (P. falciparum) interaction inhibition; AlphaScreen AMA1-biotinylated RON2 peptide binding; Potency, µM (series often up to 58.2 µM), hits mostly inhibitors; 360,000 compounds, 0.2% hits; AID 720542; further: nearly all actives have a fitted effect of over 45% in size
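AMA1 (3D7) with his tag at 25 nM final met compounds first, then biotinylated RON2 peptide at 25 nM; detection used donor plus acceptor beads, 10 µg/mL apiece, read by AlphaScreen after 30 min at room temperature.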
LmPK inhibitor: LmPK (Leishmania mexicana) enzyme inhibition. Q27686. purified LmPK, Kinase-Glo ATP luminescence, 1 h. Potency, µM (doses to about 57.5 µM), most hits filed as inhibitors. 290,000 compounds, 0.37% hits
Target sequence (Q27686 whole entry, looked up): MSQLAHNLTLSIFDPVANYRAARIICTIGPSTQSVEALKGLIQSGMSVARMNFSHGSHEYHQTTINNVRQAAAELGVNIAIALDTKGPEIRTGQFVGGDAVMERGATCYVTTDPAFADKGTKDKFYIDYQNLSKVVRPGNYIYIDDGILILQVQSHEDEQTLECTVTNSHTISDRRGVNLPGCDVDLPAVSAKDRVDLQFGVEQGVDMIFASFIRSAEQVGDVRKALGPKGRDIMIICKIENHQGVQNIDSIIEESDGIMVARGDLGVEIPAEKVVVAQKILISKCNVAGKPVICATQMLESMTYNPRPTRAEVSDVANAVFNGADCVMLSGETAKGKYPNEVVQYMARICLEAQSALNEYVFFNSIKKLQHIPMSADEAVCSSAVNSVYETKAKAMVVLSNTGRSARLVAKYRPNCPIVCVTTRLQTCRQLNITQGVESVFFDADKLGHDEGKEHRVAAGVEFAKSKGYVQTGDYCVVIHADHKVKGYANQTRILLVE
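Purified LmPK (0.1 nM) converted ADP (0.1 mM) to ATP with PEP (0.5 mM) in imidazole buffer pH 7.2 with KCl and MgCl2, 1 h at room temperature. ATP was read by Kinase-Glo luminescence; data normalized to uninhibited and no-enzyme controls.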
Tb PYK inh: T. brucei pyruvate kinase inhibition; Q57TT1; TbPYK enzyme, Kinase-Glo Plus ATP luminescence, 45 min; Potency, µM (series often up to 76.8 µM), most hits filed as inhibitors; 410,000 compounds, 0.12% hits; AID 624173; further: nearly all actives have a fitted effect of over 50% in size
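Readout: single end-point luminescence (Kinase-Glo Plus, 10 min). Reaction conditions were TbPYK/substrate plus 130 uM ADP, 45 min at RT, pH 7.2 TEA buffer. No-enzyme wells served as controls, and data were normalized before concentration-response fitting.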
RE007 growth inh: less growth of the S. pombe RE007 Vpr strain. S. pombe RE007 Vpr strain, BacTiter-Glo ATP luminescence, 24 h. Potency, µM (highest dose often 92.2 µM), usual class: inhibitors. 360,000 compounds, 0.21% hits. AID 651644; active means well fitted falling curve with a large enough effect; inconclusive means small, poorly fitted or top-dose-only effect; inactive means no such curve, though single readings can be large or run the other way; further: nearly all actives have a fitted effect of over 50% in size
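Fission yeast strain RE007, carrying one chromosomally integrated HIV-1 vpr copy, was seeded at OD 0.01 in PMG+AL medium with 23 nL pinned compound. After 24 h at 30 °C and 99% humidity, viability was read by BacTiter-Glo luminescence.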
SARS PLpro yeast-1: inhibitors of SARS-CoV papain-like protease in yeast; S. cerevisiae expressing SARS-CoV PLpro, growth rescue; Potency, µM (doses to about 32.9 µM), usual class: activators; 330,000 compounds, 0.19% hits; AID 485353; calls by dose curve; further: nearly all actives have a fitted effect of over 55% in size
SARS PLpro yeast-2: Rescues yeast growth by inhibiting SARS-CoV PLpro; yeast expressing SARS-CoV PLpro, growth phenotype rescue; shares compounds with SARS PLpro yeast-1; 1,000 compounds, 19% hits; AID 652038; calls only; call rule not given here
A number is an active result; n = inactive; u = inconclusive; x = no result shown; + = active, no number; [ ] = dose if it differs, or a comment. Sampled rows, rich in hits. Any-hit rate of the full collection: about 0.81%. Unless noted, the call rests on the fitted dose curve; in most records, active means well fitted curve in the direction sought with a large enough effect; inconclusive means small, poorly fitted or top-dose-only effect, or another doubt; inactive means no such curve, though single readings can be large; an effect the other way counts as inactive or inconclusive.

SMILES	AMA1 RON2 block	LmPK inhibitor	Tb PYK inh	RE007 growth inh	SARS PLpro yeast-1	SARS PLpro yeast-2
Cc1[nH]n(-c2ccc([N+](=O)[O-])cc2)c(=O)c1C=NCCN1CCN(C(=O)c2ccc(F)cc2)CC1	n	n	n	n	n	x
COC(=O)c1ccc(NC(=O)C2CCN(C(=O)c3cc(OC)c(OC)c(OC)c3)CC2)cc1	n	n	n	n	n	x
Cc1cc(C)c(OCC(=O)N(Cc2cccc(F)c2)Cc2ccco2)c(C)c1	x	x	n	x	x	x
O=C(CN1CCCc2ccccc21)N/N=C/c1ccccc1	n	n	n	x	n	x
CC(=O)c1ccc(S(=O)(=O)N2CCN(C(=O)CSc3ccc(C)c(C)c3)CC2)cc1	n	n	n	n	n	x
Cc1ccc(/C=C/C(=O)N2CCN(S(=O)(=O)c3c(C)c(C)cc(C)c3C)CC2)o1	n	n	u	n	n	x
COc1cccc(-c2ccnc3c(-c4ccc(F)cc4)c(C)nn23)c1	x	x	n	x	x	x
O=C1c2ccccc2NC(c2cn[nH]c2-c2ccc(Cl)cc2)N1O (configuration not stated)	n[2.32 µM]	n	n	n	7.9µM	u
COc1ccc(C(=O)O/N=C(/c2ccccc2)c2ccncc2)cc1	n	n	n	n	n	x
COc1ccccc1N(CC(=O)N/N=C/c1c(O)ccc2ccccc12)S(C)(=O)=O	n	n	n	n	11.2µM	+
CCn1c(SCC(=O)c2c(N)n(C)c(=O)n(C)c2=O)nnc1-c1ccccc1	x	n	x	x	n	x
Cn1cc(/C=N/n2cnc3scc(-c4ccccc4)c3c2=O)c2ccccc21	n	n	n	n	u	+
Cc1ccc(NC(=O)/C=C/c2ccc3c(c2)OCO3)nc1	n	n	n	n	u	n
CCOC(=O)[C@H]1[C@H]2COc3ccc(Cl)cc3[C@@H]2N2C(=O)[C@@H](C)NC(=O)[C@@]12C	n	x	n	n	n	x
CCCC(=O)NC(c1ccc(C)cc1)c1ccc2cccnc2c1O (configuration not stated)	n	n	n	u	u	+
O=C(Nc1nc2c(F)cc(F)cc2s1)c1ccc(S(=O)(=O)N2CCc3ccccc32)cc1	x	x	n	x	x	x
Cc1ccc(C(=O)c2cc(O)c(O)c([N+](=O)[O-])c2)cc1	x	x	n	x	x	x
Cc1cc(C(=O)CSc2cccc[n+]2[O-])c(C)n1-c1ccc(Br)cc1	x	n	x	x	n	x
Cc1ccc(SCCCCN2C(=O)NC(C)(C)C2=O)cc1	n	n	n	n	u	n
Nc1ccc2oc(-c3ccccc3Cl)nc2c1	n	u	n	u	14µM	n
CCN(CC)CCCNC(=O)Cc1ccc(NC(=O)N2CCCCc3ccccc32)cc1	x	x	n	x	x	x
Cc1cccc(NC(=S)NCCc2ccccc2)n1	n	n	n	n	n	x
CCCC(=O)NC(c1ccc(Cl)cc1)c1ccc2cccnc2c1O (configuration not stated)	n	n	n	u	n	x
Cc1ccc(N=Nc2ccc(O)c3ncccc23)cc1	n	n	n	n	4µM	n
CCNC(=O)CN(c1ccc(Oc2ccccc2)cc1)S(=O)(=O)c1ccccc1	n	n	n	n	n	x
SMILES	AMA1 RON2 block	LmPK inhibitor	Tb PYK inh	RE007 growth inh	SARS PLpro yeast-1	SARS PLpro yeast-2
O=C(CNC1CCCCCC1)Nc1ccc(N2CCCC2)cc1	x	n	x	x	n	x
O=C(Nc1nc2ccc(F)cc2s1)c1cccc(S(=O)(=O)N2CCc3ccccc32)c1	n	n	n	n	3.2µM	n
Nc1nc(-c2ccccc2)c(CC(=O)O)s1	n	x	n	n	x	x
COc1c(/C=N/NC(=O)c2ccccc2O)c(CCN(C)C(C)=O)cc2c1OCO2	n[11.6 µM]	n	n	n	n	x
NC(=O)CCC(NC(=O)OCc1ccccc1)C(=O)OCC(=O)c1ccccc1 (configuration not stated)	n	x	n	n	x	x
S=C(NCCc1ccccc1)Nc1ccccn1	n	n	u	n	5.62µM	+
S=C(Nc1ccc(Cl)cc1)N(CCCN1CCOCC1)Cc1cccs1	n	n	n	n	n	x
CN(C)c1ccc(C(=O)c2ccc(O)cc2O)cc1	u	n	n	n	n	x
O=C(c1cc(C(F)(F)F)cc(C(F)(F)F)c1)N1CCC[C@@]2(CCN(c3ccccc3)C2)C1	x	x	n	x	x	x
CCNC(=S)N/N=C/c1cccs1	n	n	n	n	u	+
CN(C(=O)CO)c1c(I)c(C(=O)NCC(O)CO)c(I)c(C(=O)NCC(O)CO)c1I (configuration not stated)	x	x	n	x	x	x
COc1ccc(-c2cn3nc(N4CCCC(C(=O)NCc5ccc(Cl)cc5)C4)sc3n2)cc1 (configuration not stated)	x	x	n	x	x	x
CCN(CC)C(=O)C1=C(C)N(Cc2ccccc2)C(=O)C(CC(=O)NC2CCCCC2)C1 (configuration not stated)	n	x	n	n	x	x
CCC(C)NC(=O)c1ccc(Cl)c(S(=O)(=O)Nc2ccccc2N2CCOCC2)c1 (configuration not stated)	n	x	n	n	n	x
O=C(N/N=C/c1ccc(OC(F)F)cc1OC(F)F)c1ccc(Br)cc1	n	n	n	n	x	n
COc1ccc(N2CCN(C3CCCN(C(=O)C4=C(C)OCCO4)C3)CC2)cc1 (configuration not stated)	n	n	n	n	u	n
Cc1cccc(NC(=O)NCC(c2cccnc2)N2CCOCC2)c1 (configuration not stated)	n	n	n	n	18µM	n
C[C@]12CC[C@@H]3c4ccc(O)cc4CC[C@H]3[C@@H]1CC[C@@H]2O	n	n	n	n	n	x
C[C@]12CC[C@@H]3c4ccc(O)cc4CC[C@H]3[C@@H]1C[C@@H](O)[C@@H]2O[C@@H]1O[C@H](C(=O)O)[C@@H](O)[C@H](O)[C@H]1O	n	n	n	n	u	n
CCC(=O)O[C@@H](OP(=O)(CCCCc1ccccc1)CC(=O)N1C[C@H](C2CCCCC2)C[C@H]1C(=O)O)C(C)C (some centres not stated)	x	x	n	x	x	x
CC(=O)C1=C(c2ccc(Cl)c(Cl)c2)N(C(C)=O)n2cnnc2S1	x	x	n	x	x	x
CCOC(=O)CSc1nc2c(sc(=S)n2Cc2ccco2)c(=O)n1-c1ccccc1	n	n	n	n	u	n
CC(=O)NC(C)c1cc(Cl)c2cccnc2c1O (configuration not stated)	x	x	n	x	u	n
O=C(NN=Cc1c(O)ccc2ccccc12)c1ccc2c(c1)OCO2	n	x	n	n	n	x
COc1ccc(NC(=O)c2cc3c(=O)n(Cc4cccnc4)ccc3nc2C)cc1Cl	x	x	n	x	x	x
COc1ccc(-c2cn3cc(C)ccc3n2)cc1F	n	n	n	n	n	x
